Reference: PubChem BioAssay AID1159580 (chemical genetic matrix, 2015)
In all, about 5,500 compounds went through this assay and about 2,000 (36%) were called active. Another 18% or so got no clear call; they are omitted. Cut-off read from the data, not from the text of the source: active = normalized growth mostly below about 0.91 (no sharp cut-off); inconclusive = no clear call, values can overlap the other calls; inactive = mostly above about 0.92. The list shows a part of the results.

Experiment: chemical genetic growth profiling, strain panel (AID 1159580);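 note: tested at 20 µM; growth read once vehicle control cultures reached saturation at 30 °C; 1 = growth at the plate median or of vehicle wells; lower values mean less growth of the strain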
Conditions: S. cerevisiae deletion strains, growth OD

Measured: normalized growth

CC(=O)NC(C(=O)O)C(C)(C)SN=O (centres undefined)
inactive: locus YAL013W, strain DEP1, stronger effect = lower value 1.02 | locus YAL021C, strain ccr4, stronger effect = lower value 1.01 | locus YAL026C, strain drs2, stronger effect = lower value 0.992 | locus YAL030W, strain snc1, stronger effect = lower value 0.991 | locus YBL061C, strain skt5, stronger effect = lower value 0.984 | locus YBR009C, strain hhf1, stronger effect = lower value 1 | locus YBR021W, strain FUR4, stronger effect = lower value 0.977 | locus YBR023C, strain chs3, stronger effect = lower value 0.994 | locus YBR171W, strain sec66, stronger effect = lower value 0.993 | locus YBR229C, strain ROT2, stronger effect = lower value 1.01 | locus YBR231C, strain swc5, stronger effect = lower value 0.996 | locus YBR279W, strain paf1, stronger effect = lower value 0.986 | locus YCL011C, strain gbp2, stronger effect = lower value 0.996 | locus YCL016C, strain dcc1, stronger effect = lower value 0.985 | locus YCL029C, strain bik1, stronger effect = lower value 0.981 | locus YCL061C, strain MRC1, stronger effect = lower value 0.999 | locus YCL069W, strain vba3, stronger effect = lower value 0.991 | locus YCR088W, strain abp1, stronger effect = lower value 0.983 | locus YDL005C, strain med2, stronger effect = lower value 0.977 | locus YDL035C, strain GPR1, stronger effect = lower value 1 | locus YDL040C, strain nat1, stronger effect = lower value 0.996 | locus YDL074C, strain BRE1, stronger effect = lower value 1.06 | locus YDL101C, strain DUN1, stronger effect = lower value 1 | locus YDL134C, strain PPH21, stronger effect = lower value 1.01 | locus YDL185W, strain tfp1, stronger effect = lower value 0.98 | locus YDL192W, strain arf1, stronger effect = lower value 0.999 | locus YDR001C, strain nth1, stronger effect = lower value 0.984 | locus YDR069C, strain doa4, stronger effect = lower value 0.984 | locus YDR101C, strain arx1, stronger effect = lower value 1 | locus YDR137W, strain rgp1, stronger effect = lower value 1.04 | locus YDR150W, strain NUM1, stronger effect = lower value 0.978 | locus YDR159W, strain sac3, stronger effect = lower value 0.997 | locus YDR162C, strain NBP2, stronger effect = lower value 1.03 | locus YDR195W, strain ref2 0.949 | locus YDR297W, strain sur2, stronger effect = lower value 0.98 | locus YDR318W, strain mcm21, stronger effect = lower value 1 | locus YDR334W, strain swr1, stronger effect = lower value 0.976 | locus YDR335W, strain msn5, stronger effect = lower value 0.982 | locus YDR388W, stronger effect = lower value 1 | locus YDR392W, strain spt3, stronger effect = lower value 0.98 | locus YDR502C, strain sam2, stronger effect = lower value 1 | locus YEL003W, strain gim4, stronger effect = lower value 0.988 | locus YEL037C, strain rad23, stronger effect = lower value 0.984 | locus YEL061C, strain CIN8 (second series), stronger effect = lower value 0.989 | locus YEL061C, strain CIN8, stronger effect = lower value 1 | locus YER015W, strain faa2, stronger effect = lower value 0.996 | locus YER016W, strain bim1, stronger effect = lower value 0.991 | locus YER110C, stronger effect = lower value 0.984 | locus YER111C, strain swi4, stronger effect = lower value 0.981 | locus YER155C, strain BEM2 (second series), stronger effect = lower value 0.989 | locus YER155C, strain BEM2, stronger effect = lower value 1 | locus YER167W, strain BCK2, stronger effect = lower value 0.995 | locus YFR010W, strain ubp6, stronger effect = lower value 0.976 | locus YGL078C, strain dbp3, stronger effect = lower value 0.99 | locus YGL086W, strain mad1, stronger effect = lower value 0.988 | locus YGL167C, strain pmr1, stronger effect = lower value 0.99 | locus YGL173C, strain kem1, stronger effect = lower value 0.995 | locus YGL227W, strain vid30, stronger effect = lower value 0.992 | locus YGL240W, strain doc1, stronger effect = lower value 0.989 | locus YGL248W, strain PDE1, stronger effect = lower value 1.01 | locus YGL253W, strain hxk2, stronger effect = lower value 0.983 | locus YGR078C, strain PAC10, stronger effect = lower value 1.02 | locus YGR135W, strain pre9, stronger effect = lower value 1 | locus YGR229C, strain SMI1, stronger effect = lower value 1.05 | locus YGR252W, strain gcn5, stronger effect = lower value 1.01 | locus YHR013C, strain ard1, stronger effect = lower value 0.972 | locus YHR027C, strain rpn1, stronger effect = lower value 1.01 | locus YHR030C, strain SLT2, stronger effect = lower value 1 | locus YHR079C, strain IRE1 (second series), stronger effect = lower value 0.999 | locus YHR094C, strain hxt1, stronger effect = lower value 0.98 | locus YHR129C, strain ARP1, stronger effect = lower value 0.998 | locus YHR142W, strain chs7, stronger effect = lower value 0.978 | locus YHR200W, strain rpn10, stronger effect = lower value 0.992 | locus YIL066C, strain RNR3, stronger effect = lower value 1.01 | locus YIL073C, strain SPO22, stronger effect = lower value 0.913 | locus YIL125W, strain kgd1, stronger effect = lower value 0.99 | locus YIR030C, strain dcg1, stronger effect = lower value 1 | locus YJL092W, strain hpr5, stronger effect = lower value 0.983 | locus YJL095W, strain BCK1 (second series), stronger effect = lower value 0.989 | locus YJL095W, strain BCK1, stronger effect = lower value 1.07 | locus YJL115W, strain asf1, stronger effect = lower value 0.986 | locus YJL129C, strain trk1, stronger effect = lower value 0.995 | locus YJL134W, strain LCB3, stronger effect = lower value 1 | locus YJL154C, strain vps35, stronger effect = lower value 0.975 | locus YJL164C, strain tpk1, stronger effect = lower value 1 | locus YJL166W, strain qcr8, stronger effect = lower value 0.996 | locus YJL168C, strain set2, stronger effect = lower value 1.01 | locus YJL187C, strain SWE1 (second series), stronger effect = lower value 1 | locus YJL187C, strain SWE1, stronger effect = lower value 0.989
